Screening data from PubChem BioAssay.
This is a sample that favours compounds with a hit; in the whole collection about 2.8% have one here.
SMARCA2 act – increases SMARCA2 function in MMTV reporter cells; MG213 cells, MMTV-luciferase reporter, dexamethasone, overnight; activation, % at 9.1 µM; hit rate 1% among 370,000; AID 652017; in the data active = activation above about 7.8%
bovine MsrA act – activators of bovine methionine sulfoxide reductase A; purified bovine MsrA, absorbance read-out; activation, % at 10.6 µM; hit rate 0.3% among 360,000; AID 602163; in the data active = activation above about 7.5%
MsrA inh – inhibits bovine methionine sulfoxide reductase A | purified bovine MsrA, absorbance read-out | inhibition, % at 15.5 µM | hit rate 0.75% among 360,000 | AID 651718; in the data active = inhibition above about 4.5%
KLK7 zymogen act – activates the human kallikrein-7 zymogen | P49862 | purified proKLK7, EDANS-DABCYL substrate fluorescence; 100% is mature enzyme control, 0% vehicle | activation, % at 7 µM | hit rate 0.9% among 370,000 | AID 652039;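 active = activation above the mean of all tested compounds plus 3 SD, computed per campaign excluding outliers beyond control limits, cut at about 13% in these data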
Target sequence (P49862 whole entry, looked up): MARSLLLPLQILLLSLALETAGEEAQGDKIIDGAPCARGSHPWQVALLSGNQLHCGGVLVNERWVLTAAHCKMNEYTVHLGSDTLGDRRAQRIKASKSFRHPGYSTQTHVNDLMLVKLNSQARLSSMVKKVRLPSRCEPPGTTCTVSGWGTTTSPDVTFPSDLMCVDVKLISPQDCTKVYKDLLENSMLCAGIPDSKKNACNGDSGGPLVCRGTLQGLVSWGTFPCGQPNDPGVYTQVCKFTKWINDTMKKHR
Hits are given with their value; n = inactive; x = no result shown.

SMILES	SMARCA2 act	bovine MsrA act	MsrA inh	KLK7 zymogen act
CC(=O)N1N=C(c2cccc(NS(C)(=O)=O)c2)CC1c1cccs1 (configuration not stated)	7.9	n	n	n
Cc1ccc2nc(-c3ccc(NC(=O)COC(=O)c4ccc(Br)o4)cc3)sc2c1	9.3	n	n	n
O=[N+]([O-])c1ccc(C=Nc2ccc(Cl)c([N+](=O)[O-])c2)s1	n	n	5.1	n
O=C(c1ccc(F)cc1Cl)N1CCC(Oc2cccnc2)CC1	n	x	x	n
Cc1ccc(SCC(=O)Nc2nccs2)cc1	7.8	n	n	n
CC(C)c1cc(N=NC(N)=O)cc(C(C)C)c1O	n	n	4.6	n
Cc1ccc(O)c(NC(=O)c2cc(-c3ccccc3)on2)c1	7.8	n	n	n
CCOC(=O)N1CCC(Nc2c(Nc3cccc(CC)c3)c(=O)c2=O)CC1	n	n	4.6	n
COc1ccc(N2CCN(C(=O)CSc3nnc(-c4cccnc4)n3-c3ccccc3)CC2)cc1	n	n	n	n
CC(C)Sc1nc(C(F)(F)F)cc(=O)n1-c1ccccc1	n	13.6	n	n
CCOc1cc(/C=N/NC(=O)C(OC)c2ccccc2)ccc1O (configuration not stated)	n	n	n	n
COC(=O)C(=CC(=CN(C)C)C=C(C(=O)OC)C(=O)OC)C(=O)OC	n	n	4.5	n
C=CCOn1c(=O)c(-c2cc3ccccc3o2)[n+]([O-])c2ccccc21	7.9	n	n	n
COc1cc(NC(=O)c2ccccc2Cl)c(OC)cc1NC(=O)CN1CCCCC1	7.8	n	n	n
Cn1cc(Cl)c(C(=O)OCC(=O)c2ccccc2)n1	n	n	n	n
CCCNC(=O)/C(C#N)=C1\N=C(NC(=O)c2ccco2)c2ccccc21	n	n	n	n
CCOc1ccc2nc(SCC(=O)N(C)C)[nH]c2c1	7.9	n	n	n
Cc1ccc(OCC(=O)N2CCC3(CC2)CC(=O)c2ccccc2O3)cc1	n	n	n	n
Cc1cccc(NC(=O)/C(C#N)=C/c2ccc[nH]2)c1C	n	n	n	n
O=C(CSc1ncnc2sc3c(c12)CCCC3)Nc1ccc(Oc2ccccc2)cc1	n	x	x	n
CCSc1nc(C(F)(F)F)cc(=O)n1-c1ccccc1	n	n	n	n
CCOC(=O)[C@]12CCCC3=C1N(CCC3)C(=O)[C@@H](CC(=O)N1CCCC1)C2	n	x	x	n
O=C(N[C@H](C(=O)N1CCC[C@H]1C(=O)NCc1ccccc1)C1CCCCC1)c1ccccc1	n	x	n	n
CCN(CC)C(=O)C1=C(C)N(Cc2ccc(C(C)(C)C)cc2)C(=O)C(CC(=O)NC(c2ccccc2)c2ccccc2)C1 (configuration not stated)	n	n	n	n
COCCN(CCOC)Cc1cc(=O)oc2cc(C)c(C)cc12	n	n	n	n
SMILES	SMARCA2 act	bovine MsrA act	MsrA inh	KLK7 zymogen act
O=C(Nc1ccc(NC(=O)c2ccc([N+](=O)[O-])o2)cc1Cl)c1ccco1	n	n	n	n
C=CCNc1nc(-c2cccs2)c(CC(=O)O)s1	n	n	n	n
Cc1ccc(Cn2cc(CN3CC(N4CCN(C5CCN(C)CC5)CC4)CS3(=O)=O)nn2)cc1 (configuration not stated)	n	n	n	n
CC(C)Cc1cc(C(=O)Nc2cccnc2)no1	7.9	n	n	n
O=C(N/N=C/c1ccco1)c1cnccn1	8.0	n	n	n
CC1CCN(S(=O)(=O)c2ccc(Cl)cc2Br)CC1	n	n	8.8	n
Cn1c(=O)c2cc(NC(=S)NC3CCCCC3)ccc2n1Cc1ccc(F)cc1	n	n	n	n
CCn1cc(C(=O)N2CCN(Cc3ccc(C)cc3)CC2)c(=O)c2ccc(C)nc21	n	x	x	n
CCOc1ccc2nc(N3C(=O)C(O)=C(C(=O)c4ccco4)C3c3ccco3)sc2c1 (configuration not stated)	7.9	n	n	n
CCN(CC)CC(=O)Nc1ccc(-c2nc3cc(NC(=O)CN(CC)CC)ccc3o2)cc1	n	n	n	n
CN1CCN(c2ncnc3c2[nH]c2ccc(F)cc23)CC1	n	n	n	19.8
COc1cc(NCCCC(C)N)c2ncccc2c1 (configuration not stated)	n	12.4	n	n
Cc1ccc(OCc2nnc(SCC(=O)c3ccc(-c4ccccc4)cc3)n2Cc2ccco2)cc1	n	x	x	n
CCCOc1cccc(C(=O)Nc2cccc3ncccc23)c1	n	n	n	n
CCSc1nc(C2CC2)cc(-c2ccco2)c1C#N	n	n	n	n
CC(C)CCN(C)C1CCN(C(=O)Nc2ccccc2)CC1	7.8	x	x	n
